{
  "source": "PubChem BioAssay (NCI)",
  "note": "About 83,000 compounds went through this panel and 20% of them were active in at least one assay; those are over-represented in the sample as a whole.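 Plates (96-well) were seeded with cells, treated with compound at one concentration, and incubated for 48 hours before percent growth was determined.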 Unmarked numbers belong to inactive results. The source made the active and inactive calls. Rule for the calls: active = growth percent below 10; inactive = the rest.",
  "data": [
    {"tested_on": "NCI-H460 lung", "test": "NCI-60 one-dose screen, 48 h (100 = growth as untreated, 0 = no growth, -100 = all killed)", "settings": "10 µM unless noted", "values": [
      {"smiles": "COC(=O)[C@]1(C)CC[C@]2(C)CC[C@]3(C)C(=CC(=O)[C@@H]4[C@@]5(C)CCC(=O)NC(C)(C)[C@@H]5CC[C@]43C)[C@@H]2C1", "growth": "-17.2% [100 µM] (active)"},
      {"smiles": "O=C(CSc1nc2ccc([N+](=O)[O-])cc2[nH]1)Nc1cccc(Cl)c1", "growth": "25.3%"},
      {"smiles": "CCn1cc(-c2ccnc(NCCNS(=O)(=O)c3cccc4ccccc34)c2)c(-c2cccc(O)c2)n1", "growth": "102%"}
    ]},
    {"tested_on": "HOP-92 NSCLC", "test": "NCI-60 one-dose screen, 48 h (100 = growth as untreated, 0 = no growth, -100 = all killed)", "settings": "10 µM unless noted", "values": [
      {"smiles": "CCOc1cc(/C=N\\NC(=O)N/N=C/c2ccc(O)c(OCC)c2)ccc1O", "growth": "80.7%"},
      {"smiles": "Cc1ccc(C2=C/C(=C/c3ccc(Br)cc3)C(=O)N2CCc2ccc(S(N)(=O)=O)cc2)cc1", "growth": "89.9%"},
      {"smiles": "Clc1ccc(N2CCN(CCCN3CCN(c4cccc(Cl)c4)CC3)CC2)cc1", "growth": "42.7%"},
      {"smiles": "CC(C)OC(=O)Nc1cc(F)ccc1F", "growth": "99.6%"},
      {"smiles": "C[C@H]1[C@H](C)CC[C@]2(C(=O)N3CCN(C)CC3)CC[C@]3(C)C(=CC[C@@H]4[C@@]5(C)C/C(=C/c6ccco6)C(=O)C(C)(C)[C@@H]5CC[C@]43C)[C@H]12", "growth": "56.9% [100 µM]"},
      {"smiles": "CC(C)C1=NOC(=O)C1=Cc1cn(-c2ccccc2)nc1-c1ccc(Br)cc1", "growth": "83.1%"},
      {"smiles": "C=C(CN=[N+]=[N-])[C@@H]1CC[C@]2(C)[C@H](CC[C@@H]3[C@H]4[C@H]5OC(=O)[C@@]4(CCC5(C)C)CC[C@]32C)[C@@]1(C)CCC#N", "growth": "65% [100 µM]"},
      {"smiles": "Nn1c(Nc2ccc(S(=O)(=O)Nc3ncccn3)cc2)nnc(/C=C/c2c(O)ccc3ccccc23)c1=O", "growth": "83.3%"},
      {"smiles": "Nc1cc(NN=C(c2ccc(O)cc2)c2ccc(O)cc2)c([N+](=O)[O-])cc1[N+](=O)[O-]", "growth": "60.5%"},
      {"smiles": "CSc1nc2c(c(=O)n1C)C1(C(=O)N(Cc3ccccc3)c3ccccc31)c1c(nc(SC)n(C)c1=O)N2", "growth": "93.2%"},
      {"smiles": "NNC(=O)c1ccc(C(=O)NN)cc1", "growth": "104%"},
      {"smiles": "COc1cc(Cl)cc(-c2nn(C(=O)NS(=O)(=O)c3ccccc3)cc2-c2ccncc2)c1", "growth": "47.7%"},
      {"smiles": "CCN(CC)CC(C)Nc1ccc(C)c2sc3ccccc3c(=O)c12", "note": "(stereo unspecified)", "growth": "38.2%"},
      {"smiles": "COc1ccc2c3ccnc(C(F)(F)F)c3n(CCCCN)c2c1", "growth": "-22.3% (active)"},
      {"smiles": "COc1ccc(C2CC(c3cc(OC)c(OC)c(OC)c3)=NN2C(C)=O)cc1OCC(=O)Nc1nc2ccc(C(F)(F)F)cc2s1", "note": "(stereo unspecified)", "growth": "-3.98% (active)"},
      {"smiles": "COC(=O)C(=Cc1ccccc1[N+](=O)[O-])C(=O)OC", "growth": "16.5%"},
      {"smiles": "C=CCCCCOc1ccccc1-c1cnc(OCCCCC=C)n1C", "growth": "75.2%"},
      {"smiles": "O=C(O)c1cccc(CN2CCN(c3cc4c(cc3F)c(=O)c(C(=O)O)cn4C3CC3)CC2)c1O", "growth": "97%"},
      {"smiles": "Cc1cc(C)c(O)c(CNCCCCCCNCc2cc(C)cc(C)c2O)c1", "growth": "12.1%"},
      {"smiles": "Cc1cnc(N)nc1OCC(C)(C)CNC(=O)c1cccc(-c2ccc(S(=O)(=O)Nc3ccc4c(c3)N(C(=O)C3CC3)CCC4)cc2)c1", "growth": "53.5%"},
      {"smiles": "CCOc1cc(NC(=O)c2ccccc2)c(OCC)cc1N", "growth": "104%"},
      {"smiles": "CCN(CC)c1ccc(/C=C/c2ccc3cc(C)ccc3[n+]2CC)cc1", "growth": "-17.5% (active)"},
      {"smiles": "O=C1COCCN1c1ccc(NCc2cn(Cc3ccccc3)c3ccccc23)cc1", "growth": "69.5%"},
      {"smiles": "c1nc(N2CCOCC2)c2[nH]ccc2n1", "growth": "69.8%"},
      {"smiles": "O=C(Nc1cccc2cccnc12)c1cc(C(=O)c2ccc(Cl)cc2)n2ccc(-c3ccncc3)cc12", "growth": "83.9%"},
      {"smiles": "COc1cc2c(c(OC)c1)C1c3cc(OC)ccc3NC(=O)N1CC2", "note": "(stereo unspecified)", "growth": "80.6%"},
      {"smiles": "CC[C@]1(O)CC2CN(CCc3c([nH]c4ccccc34)[C@@](C(=O)OC)(c3cc4c(cc3OC)N(C=O)[C@H]3[C@@](O)(C(=O)OC)[C@H](OC(C)=O)[C@]5(CC)C=CCN6CC[C@]43[C@@H]65)C2)C1", "note": "(stereo partly specified)", "growth": "25.4%"},
      {"smiles": "CC(C)C1=NOC(=O)C1=Cc1cn(-c2ccco2)nc1-c1ccccc1", "growth": "94.1%"},
      {"smiles": "COC(=O)[C@H](CC(C)C)NC(=O)NC(=O)NC(=O)CI", "growth": "-60.6% (active)"},
      {"smiles": "O=C1NC(=O)C(Cc2ccc(OCc3ccc(-c4cc(F)c(F)c(F)c4)cc3)cc2)S1", "note": "(stereo unspecified)", "growth": "98.2%"},
      {"smiles": "NC(=O)CC1C=CCC1", "note": "(stereo unspecified)", "growth": "106%"},
      {"smiles": "CC(C)C1=NOC(=O)C1=Cc1cn(-c2ccccc2)nc1-c1ccccc1", "growth": "85.2%"},
      {"smiles": "COc1ccc2c(c1)c(-c1noc(C(=O)c3cn(C)c4ncc(Br)cc34)n1)cn2C", "growth": "7.92% (active)"},
      {"smiles": "C#C[C@]1(O)CC[C@H]2[C@@H]3CC=C4c5nc(Nc6ccccn6)sc5CC[C@]4(C)[C@H]3CC[C@@]21C", "growth": "-24.5% (active)"},
      {"smiles": "O=C1CN(Cc2ccc(C(=O)NO)cc2)C(=O)[C@@H](Cc2ccccc2)N1", "growth": "102%"},
      {"smiles": "COC(=O)[C@]1(C)CC[C@]2(C)CC[C@]3(C)C(=CC(=O)[C@@H]4[C@@]5(C)CCC(=O)NC(C)(C)[C@@H]5CC[C@]43C)[C@@H]2C1", "growth": "-85.6% [100 µM] (active)"},
      {"smiles": "O=C(CSc1nc2ccc([N+](=O)[O-])cc2[nH]1)Nc1cccc(Cl)c1", "growth": "-27.9% (active)"},
      {"smiles": "CCn1cc(-c2ccnc(NCCNS(=O)(=O)c3cccc4ccccc34)c2)c(-c2cccc(O)c2)n1", "growth": "79.8%"}
    ]}
  ]
}
